Among all 350,000 compounds or so, about 1,900 (0.54%) were called active.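 How the source made its calls: active means mean inhibition across replicates at least about 35%, with every replicate also reaching that limit (limit read from the data); inconclusive means only one of the two criteria met; inactive means neither criterion met.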 Many of the other results were omitted from the sample, so actives are more common in it than they were.
The molecules below were run against Caspase-6 (Homo sapiens) (UniProt P55212) (assay: inhibition of CASP6 peptide cleavage – biochemical, VEID-R110 fluorescence, single point, set 2, primary screen (AID 686996;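 further: 0% = median of neutral control wells and 100% = no fluorescence left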)). Details: purified caspase-6, Z-VEID-R110 cleavage fluorescence; at 12.5 µM; stronger effect = higher value.
Sequence of Caspase-6 (Homo sapiens) (P55212 24-179 limits assumed): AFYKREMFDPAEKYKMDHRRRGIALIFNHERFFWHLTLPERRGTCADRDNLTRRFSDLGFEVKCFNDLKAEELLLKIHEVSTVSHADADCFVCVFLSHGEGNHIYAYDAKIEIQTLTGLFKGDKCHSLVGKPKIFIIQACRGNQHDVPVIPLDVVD
Sequence of Caspase-6 (Homo sapiens) (P55212 194-293 limits assumed): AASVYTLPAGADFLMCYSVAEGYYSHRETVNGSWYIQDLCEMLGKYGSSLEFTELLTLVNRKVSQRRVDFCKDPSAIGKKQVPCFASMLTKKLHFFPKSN

inhibition, active:
O=C(NNC(=O)c1ccccc1O)c1ccccc1O 73.9%, CCN(CC)CCCC(C)n1c2nc(=O)[nH]c(=O)c-2nc2cc(Cl)ccc21 (stereo not given) 81.9%, Cc1oc2c(c1C(=O)N1CCOCC1)C(=O)c1ccccc1C2=O 62.8%, COc1ccc(Br)cc1/C=N/Nc1ccc(S(=O)(=O)Nc2ccccc2C(=O)O)cc1[N+](=O)[O-] 49.3%, CC=Cc1ccc2n(c1=O)C[C@@H]1[C@@H](CO)[C@H](C(=O)NCCc3ccccc3)N(C(C)=O)[C@H]21 (mixture of isomers) 61.2%, Cc1cc(C)c2nc(-c3ccco3)cc(C(=O)O)c2c1 42.1%, Cc1ccc(-c2nn(-c3ccccc3)cc2/C=C2\SC(=S)N(CCCCCC(=O)O)C2=O)o1 49.9%, C=CC1=C(C(=O)O)N2C(=O)[C@@H](NC(=O)/C(=N/OCC(=O)O)c3csc(N)n3)[C@H]2SC1 88.2%, O=C(Nc1nc2ccc([N+](=O)[O-])cc2s1)c1ccncc1 65.7%

inhibition, inactive:
C[C@H]1CN([C@@H](C)CO)C(=O)Cc2cc(NC(=O)CCCCCC(=O)Nc3ccccc3N)ccc2O[C@H]1CN(C)C(=O)Nc1ccc(F)cc1 0.452%, Cc1nc2ccccc2c(=O)n1-c1ccc(F)c(NC(=O)c2cccs2)c1 -0.817%, O=C(O)CSc1ccc(S(=O)(=O)N2CCCC2)cn1 -0.751%, O=C(C[C@H]1CC[C@@H]2[C@H](COC[C@@H](O)CN2C(=O)Nc2cccc(F)c2)O1)NCc1ccccc1F 0.624%, C[C@@H]1CN([C@H](C)CO)C(=O)Cc2cc(NC(=O)CCN3CCOCC3)ccc2O[C@H]1CN(C)C 0.558%, O=C(O)c1ccc(NS(=O)(=O)c2cccc3nsnc23)cc1 4.06%, C[C@@H]1CN([C@@H](C)CO)C(=O)c2cc(C#CC3CC3)cnc2O[C@@H]1CN(C)C(=O)Cc1ccccn1 0.481%, COc1ccccc1CN1CC[C@@H]2[C@@H](CO)Nc3ccc(C#Cc4ccccc4)cc3[C@@H]21 0.663%, C[C@H](CO)N1C[C@H](C)[C@H](CN(C)C(=O)NC2CCCCC2)Oc2ccc(NC(=O)CCCN(C)C)cc2CC1=O 1.62%, COc1ccc(S(=O)(=O)N(CC(=O)N/N=C/c2ccc(C(=O)O)cc2)Cc2ccccc2)cc1OC 3.65%, O=C(CCCN1C(=O)/C(=C/c2cccs2)SC1=S)Nc1ccc(O)cc1 0.413%, Cc1ccc(S(=O)(=O)N[C@@H]2CC[C@H](CCn3cc(C4(O)CCCC4)nn3)O[C@H]2CO)cc1 -2.61%, O=C(c1ccc2c(c1)OCO2)N1CC(=O)N2[C@H](C1)[C@@H](c1ccc(C#Cc3ccccc3)cc1)[C@@H]2CO -1.08%, C[C@@H]1CCCCO[C@H](CN(C)S(=O)(=O)c2ccc(Cl)cc2)[C@H](C)CN([C@H](C)CO)C(=O)c2cc(NC(=O)NC3CCCCC3)ccc2O1 -2.73%, O=S(=O)(N[C@H]1CC[C@@H](CCNS(=O)(=O)c2ccccc2Cl)O[C@@H]1CO)c1ccccc1 1.46%, CN(CCOc1ccccc1)C(=O)c1cc(-c2ccco2)nc2ccccc12 4.78%, O=C1C[C@@](C(=O)NCC(F)(F)F)(c2ccc([N+](=O)[O-])cc2)[C@@H](c2ccc(CO)cc2I)N1C1CCCCC1 2.45%, CC=Cc1ccc2n(c1=O)C[C@@H]1[C@@H](CO)[C@H](C(=O)N(C)C)[C@H]2N1CCc1ccccc1 (mixture of isomers) -1.44%, Cc1cccc(S(=O)(=O)N2CC[C@@H]3[C@H]2c2cc(C#Cc4ccccc4F)ccc2N[C@@H]3CO)c1 4.39%, CCC(=O)N(C)C[C@@H]1Oc2cc(C#CCN(C)C)ccc2S(=O)(=O)N([C@H](C)CO)C[C@H]1C -0.78%, Cc1cc(/C=C2/SC(=O)N(CC(=O)OC(C)C)C2=O)c(C)n1C 1.11%, C[C@H](CO)N1C[C@H](C)[C@@H](CN(C)Cc2cccc(F)c2)Oc2cc(C#CC3CC3)ccc2S1(=O)=O 0.411%, CCCCCC(=O)Nc1ccc(S(=O)(=O)Nc2ccc(Cl)nn2)cc1 9.99%, CC(Oc1ccc2c(-c3ccccc3)cc(=O)oc2c1)C(=O)NC(Cc1c[nH]c2ccccc12)C(=O)O (stereo not given) 5.42%, CCC(=O)N1C[C@@H](C)[C@H](OC)CN(C)C(=O)c2cc(NC(=O)NC3CCCC3)ccc2OC[C@H]1C 0.917%, C[C@H]1CN([C@@H](C)CO)C(=O)Cc2cc(NS(=O)(=O)c3ccccc3)ccc2O[C@H]1CN(C)Cc1ccc(C(=O)Nc2ccccc2N)cc1 -0.988%, O=C(C[C@H]1CC[C@H]2[C@@H](COC[C@@H](O)CN2CC2CCOCC2)O1)NCc1ccc(Cl)cc1 -3.23%, C[C@H](O)C#Cc1ccc([C@@H]2[C@H](CO)N3CCCCN(CC4CC4)C[C@@H]23)cc1 4.05%, Cc1noc(C)c1NC(=O)Nc1ccc2c(c1)C(=O)N([C@H](C)CO)C[C@@H](C)[C@@H](CN(C)Cc1ccccc1)O2 -0.453%, CCOC(=O)c1ccc(NC(=O)Cc2cccs2)cc1 0.303%, CC(C)(O)C#Cc1ccc([C@H]2[C@@H](CO)N3CCCCN(C(=O)c4ccncc4)C[C@H]23)cc1 1.18%, COc1ccc(NS(=O)(=O)c2ccc(Oc3c(C#N)cccc3C#N)cc2)cc1 -1.42%, Cc1ccc(S(=O)(=O)N[C@H]2CC[C@H](CC(=O)O)O[C@H]2CO)cc1 3%, O=C(c1cccc(F)c1)N1CC(=O)N2[C@H](C1)[C@@H](c1ccc(C#Cc3ccc(F)cc3)cc1)[C@@H]2CO 1.71%, C[C@@H]1CN([C@@H](C)CO)C(=O)Cc2cc(NS(C)(=O)=O)ccc2O[C@H]1CN(C)C(=O)Nc1ccccc1 2.54%, C[C@H](CO)N1C[C@H](C)[C@H](CN(C)Cc2ccc(C(F)(F)F)cc2)OCCCC[C@H](C)Oc2ccc(NS(=O)(=O)c3ccc(Cl)cc3)cc2C1=O 0%
